In test [1] the target is T1, Muscle, skeletal receptor tyrosine-protein kinase (Homo sapiens) (UniProt O15146).
T1 sequence (whole entry): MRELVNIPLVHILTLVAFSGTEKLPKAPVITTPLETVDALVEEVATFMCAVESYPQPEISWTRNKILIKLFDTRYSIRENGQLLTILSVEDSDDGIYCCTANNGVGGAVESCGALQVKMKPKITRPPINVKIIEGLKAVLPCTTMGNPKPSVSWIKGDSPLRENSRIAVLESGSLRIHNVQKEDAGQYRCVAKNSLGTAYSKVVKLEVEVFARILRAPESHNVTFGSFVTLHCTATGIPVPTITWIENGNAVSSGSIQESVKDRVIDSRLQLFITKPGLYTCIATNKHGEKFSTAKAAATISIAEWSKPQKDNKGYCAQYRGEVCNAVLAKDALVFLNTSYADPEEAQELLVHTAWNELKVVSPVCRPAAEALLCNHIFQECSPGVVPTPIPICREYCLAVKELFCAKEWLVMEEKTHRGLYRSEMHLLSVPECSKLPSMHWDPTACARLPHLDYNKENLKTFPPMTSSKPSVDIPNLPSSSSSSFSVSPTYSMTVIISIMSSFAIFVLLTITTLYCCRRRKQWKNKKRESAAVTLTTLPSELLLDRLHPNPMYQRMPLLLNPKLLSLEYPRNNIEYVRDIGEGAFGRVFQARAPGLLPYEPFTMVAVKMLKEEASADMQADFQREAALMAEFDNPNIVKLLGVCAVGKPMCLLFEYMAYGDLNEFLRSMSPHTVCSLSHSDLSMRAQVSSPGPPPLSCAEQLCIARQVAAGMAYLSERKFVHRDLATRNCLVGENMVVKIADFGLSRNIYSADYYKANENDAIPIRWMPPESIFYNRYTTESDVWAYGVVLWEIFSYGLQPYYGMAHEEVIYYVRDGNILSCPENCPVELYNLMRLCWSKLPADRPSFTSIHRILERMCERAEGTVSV
The settings on record: at 1 µM.

Test [2] concerns the target T1, Muscle, skeletal receptor tyrosine-protein kinase (Homo sapiens). The conditions noted are these: at 10 µM.
For test [3], the target named is T2, Serine/threonine-protein kinase Nek11 (Homo sapiens) (UniProt Q8NG66).
T2 sequence (whole entry): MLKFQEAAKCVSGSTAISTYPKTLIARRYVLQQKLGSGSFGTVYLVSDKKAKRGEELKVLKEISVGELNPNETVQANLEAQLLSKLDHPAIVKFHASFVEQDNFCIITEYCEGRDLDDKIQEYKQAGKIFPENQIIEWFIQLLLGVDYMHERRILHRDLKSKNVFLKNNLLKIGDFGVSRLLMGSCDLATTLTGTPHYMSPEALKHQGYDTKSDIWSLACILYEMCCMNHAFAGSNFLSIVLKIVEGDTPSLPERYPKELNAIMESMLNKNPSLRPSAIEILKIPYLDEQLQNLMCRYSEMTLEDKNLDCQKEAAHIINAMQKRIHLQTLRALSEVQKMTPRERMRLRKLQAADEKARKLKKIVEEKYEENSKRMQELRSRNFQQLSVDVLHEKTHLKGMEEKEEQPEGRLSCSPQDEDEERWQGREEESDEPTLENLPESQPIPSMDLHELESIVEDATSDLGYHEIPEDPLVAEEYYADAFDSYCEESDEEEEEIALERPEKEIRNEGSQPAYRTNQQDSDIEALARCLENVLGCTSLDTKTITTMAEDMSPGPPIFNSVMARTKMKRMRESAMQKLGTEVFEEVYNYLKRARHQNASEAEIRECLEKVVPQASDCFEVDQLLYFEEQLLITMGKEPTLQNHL
The settings on record: at 1 µM.

Test [4] addresses T2, Serine/threonine-protein kinase Nek11 (Homo sapiens). The settings on record: at 10 µM.
The target in test [5] is T3, Serine/threonine-protein kinase Nek2 (Homo sapiens) (UniProt P51955).
T3 sequence (whole entry): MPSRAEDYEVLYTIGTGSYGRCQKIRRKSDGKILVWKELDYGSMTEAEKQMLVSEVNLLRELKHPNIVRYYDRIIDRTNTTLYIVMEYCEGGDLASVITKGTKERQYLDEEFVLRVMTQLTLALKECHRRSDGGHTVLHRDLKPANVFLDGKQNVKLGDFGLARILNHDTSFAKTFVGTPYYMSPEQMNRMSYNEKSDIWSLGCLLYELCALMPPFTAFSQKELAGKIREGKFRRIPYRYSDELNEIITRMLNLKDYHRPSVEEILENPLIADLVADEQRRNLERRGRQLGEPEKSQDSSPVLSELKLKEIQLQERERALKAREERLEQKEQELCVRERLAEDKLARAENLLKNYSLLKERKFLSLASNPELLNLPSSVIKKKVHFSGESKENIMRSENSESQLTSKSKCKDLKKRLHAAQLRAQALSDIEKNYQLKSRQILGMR
The settings on record: at 1 µM.

Test [6] addresses T3, Serine/threonine-protein kinase Nek2 (Homo sapiens). The conditions noted are these: at 10 µM.
The target in test [7] is T4, Serine/threonine-protein kinase Nek3 (Homo sapiens) (UniProt P51956).
T4 sequence (whole entry): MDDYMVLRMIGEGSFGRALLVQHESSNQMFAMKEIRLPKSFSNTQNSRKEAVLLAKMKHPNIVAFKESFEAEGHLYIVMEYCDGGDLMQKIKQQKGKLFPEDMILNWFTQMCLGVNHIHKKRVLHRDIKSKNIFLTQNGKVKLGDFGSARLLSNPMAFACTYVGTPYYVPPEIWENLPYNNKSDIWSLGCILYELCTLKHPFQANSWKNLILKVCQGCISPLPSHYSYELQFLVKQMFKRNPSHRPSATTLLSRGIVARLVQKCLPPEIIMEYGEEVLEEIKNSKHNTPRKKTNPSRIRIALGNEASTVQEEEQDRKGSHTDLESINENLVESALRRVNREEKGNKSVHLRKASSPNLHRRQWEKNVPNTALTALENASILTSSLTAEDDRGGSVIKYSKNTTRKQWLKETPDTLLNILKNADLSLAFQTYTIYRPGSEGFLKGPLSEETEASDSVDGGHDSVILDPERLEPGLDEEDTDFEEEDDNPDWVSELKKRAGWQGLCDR
The conditions noted are these: at 1 µM.

Test [8] has as its target T4, Serine/threonine-protein kinase Nek3 (Homo sapiens). The conditions noted are these: at 10 µM.
Test [9] concerns the target Serine/threonine-protein kinase tousled-like 2 (Homo sapiens) (UniProt Q86UE8). The conditions noted are these: at 1 µM.
For test [10] the target is unchanged. The settings on record: at 10 µM.
Test [11] addresses T5, Testis-specific serine/threonine-protein kinase 1 (Homo sapiens) (UniProt Q9BXA7).
T5 sequence (whole entry): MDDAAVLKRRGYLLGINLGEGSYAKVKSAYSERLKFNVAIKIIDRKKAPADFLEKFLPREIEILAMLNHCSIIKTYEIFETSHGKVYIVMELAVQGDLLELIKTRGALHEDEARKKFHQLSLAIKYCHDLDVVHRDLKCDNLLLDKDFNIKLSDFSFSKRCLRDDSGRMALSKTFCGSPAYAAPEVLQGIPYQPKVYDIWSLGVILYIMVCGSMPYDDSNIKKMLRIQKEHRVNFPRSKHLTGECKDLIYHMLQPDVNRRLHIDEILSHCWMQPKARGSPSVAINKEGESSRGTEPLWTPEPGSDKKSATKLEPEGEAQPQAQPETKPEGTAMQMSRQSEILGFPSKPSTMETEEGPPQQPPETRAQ
The settings on record: at 1 µM.

In test [12] the target is T5, Testis-specific serine/threonine-protein kinase 1 (Homo sapiens). The conditions noted are these: at 10 µM.
Test [13] has as its target T6, Testis-specific serine/threonine-protein kinase 2 (Homo sapiens) (UniProt Q96PF2).
T6 sequence (whole entry): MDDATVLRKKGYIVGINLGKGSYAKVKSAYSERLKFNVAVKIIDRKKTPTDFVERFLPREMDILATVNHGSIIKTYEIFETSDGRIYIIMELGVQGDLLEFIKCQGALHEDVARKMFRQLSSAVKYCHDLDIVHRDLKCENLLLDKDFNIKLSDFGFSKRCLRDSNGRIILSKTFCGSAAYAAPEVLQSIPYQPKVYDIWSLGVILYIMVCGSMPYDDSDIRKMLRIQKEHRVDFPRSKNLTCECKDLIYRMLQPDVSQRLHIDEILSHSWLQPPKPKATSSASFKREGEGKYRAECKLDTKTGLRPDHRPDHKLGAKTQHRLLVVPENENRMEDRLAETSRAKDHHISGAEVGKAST
The settings on record: at 10 µM.

Test [14] has as its target T7, Tyrosine-protein kinase Tec (Homo sapiens) (UniProt P42680).
T7 sequence (whole entry): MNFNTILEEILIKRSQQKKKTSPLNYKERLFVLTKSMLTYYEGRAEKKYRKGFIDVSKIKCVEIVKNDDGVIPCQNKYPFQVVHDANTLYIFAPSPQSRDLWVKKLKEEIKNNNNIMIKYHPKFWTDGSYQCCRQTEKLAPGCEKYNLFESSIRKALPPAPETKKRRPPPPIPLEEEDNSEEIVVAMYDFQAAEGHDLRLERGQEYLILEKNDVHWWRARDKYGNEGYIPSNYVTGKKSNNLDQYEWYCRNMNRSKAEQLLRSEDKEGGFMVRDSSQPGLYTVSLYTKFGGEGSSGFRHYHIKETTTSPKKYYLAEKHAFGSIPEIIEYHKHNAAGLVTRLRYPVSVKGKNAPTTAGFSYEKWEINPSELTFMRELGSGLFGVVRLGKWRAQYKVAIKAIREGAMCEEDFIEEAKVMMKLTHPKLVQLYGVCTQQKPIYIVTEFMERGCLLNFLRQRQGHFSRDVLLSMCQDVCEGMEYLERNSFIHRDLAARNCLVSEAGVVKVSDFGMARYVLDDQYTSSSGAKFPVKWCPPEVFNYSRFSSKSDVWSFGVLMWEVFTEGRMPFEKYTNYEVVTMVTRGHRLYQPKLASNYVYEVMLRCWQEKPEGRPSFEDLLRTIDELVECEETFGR
The conditions noted are these: at 1 µM.

Test [15] has as its target T7, Tyrosine-protein kinase Tec (Homo sapiens). The conditions noted are these: at 10 µM.
Test [16] addresses Angiopoietin-1 receptor (Homo sapiens) (UniProt Q02763). The conditions noted are these: at 1 µM.
For test [17] the target is unchanged. The settings on record: at 10 µM.
In test [18] the target is High affinity nerve growth factor receptor (Homo sapiens) (UniProt P04629). The conditions noted are these: at 1 µM.
Test [19] has the same target. The settings on record: at 10 µM.
The target of test [20] is BDNF/NT-3 growth factors receptor (Homo sapiens) (UniProt Q16620). The settings on record: at 1 µM.

SMILES strings stand for the structures.

BDNF/NT-3 growth factors receptor (Homo sapiens), sequence (Q16620 32-822 limits assumed): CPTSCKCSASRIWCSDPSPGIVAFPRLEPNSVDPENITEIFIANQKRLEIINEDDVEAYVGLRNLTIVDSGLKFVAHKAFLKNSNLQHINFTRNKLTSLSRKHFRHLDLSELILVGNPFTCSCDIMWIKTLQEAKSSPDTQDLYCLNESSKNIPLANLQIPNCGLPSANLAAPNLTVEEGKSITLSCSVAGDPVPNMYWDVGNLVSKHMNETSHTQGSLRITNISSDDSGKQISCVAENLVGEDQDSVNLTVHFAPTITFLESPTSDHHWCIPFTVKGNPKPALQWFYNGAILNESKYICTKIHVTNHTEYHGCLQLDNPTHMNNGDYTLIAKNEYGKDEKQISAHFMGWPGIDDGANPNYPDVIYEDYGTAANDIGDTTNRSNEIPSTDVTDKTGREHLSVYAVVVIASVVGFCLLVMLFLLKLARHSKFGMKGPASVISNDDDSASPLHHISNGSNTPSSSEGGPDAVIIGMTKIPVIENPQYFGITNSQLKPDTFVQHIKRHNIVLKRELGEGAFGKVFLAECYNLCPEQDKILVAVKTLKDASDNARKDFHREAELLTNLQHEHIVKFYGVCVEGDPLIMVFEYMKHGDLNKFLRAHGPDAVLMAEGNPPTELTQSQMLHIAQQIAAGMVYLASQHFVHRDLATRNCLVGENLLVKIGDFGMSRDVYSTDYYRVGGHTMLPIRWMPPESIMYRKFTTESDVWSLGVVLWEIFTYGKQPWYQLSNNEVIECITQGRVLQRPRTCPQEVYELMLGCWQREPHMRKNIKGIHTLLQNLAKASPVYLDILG
Angiopoietin-1 receptor (Homo sapiens), sequence (Q02763 whole entry): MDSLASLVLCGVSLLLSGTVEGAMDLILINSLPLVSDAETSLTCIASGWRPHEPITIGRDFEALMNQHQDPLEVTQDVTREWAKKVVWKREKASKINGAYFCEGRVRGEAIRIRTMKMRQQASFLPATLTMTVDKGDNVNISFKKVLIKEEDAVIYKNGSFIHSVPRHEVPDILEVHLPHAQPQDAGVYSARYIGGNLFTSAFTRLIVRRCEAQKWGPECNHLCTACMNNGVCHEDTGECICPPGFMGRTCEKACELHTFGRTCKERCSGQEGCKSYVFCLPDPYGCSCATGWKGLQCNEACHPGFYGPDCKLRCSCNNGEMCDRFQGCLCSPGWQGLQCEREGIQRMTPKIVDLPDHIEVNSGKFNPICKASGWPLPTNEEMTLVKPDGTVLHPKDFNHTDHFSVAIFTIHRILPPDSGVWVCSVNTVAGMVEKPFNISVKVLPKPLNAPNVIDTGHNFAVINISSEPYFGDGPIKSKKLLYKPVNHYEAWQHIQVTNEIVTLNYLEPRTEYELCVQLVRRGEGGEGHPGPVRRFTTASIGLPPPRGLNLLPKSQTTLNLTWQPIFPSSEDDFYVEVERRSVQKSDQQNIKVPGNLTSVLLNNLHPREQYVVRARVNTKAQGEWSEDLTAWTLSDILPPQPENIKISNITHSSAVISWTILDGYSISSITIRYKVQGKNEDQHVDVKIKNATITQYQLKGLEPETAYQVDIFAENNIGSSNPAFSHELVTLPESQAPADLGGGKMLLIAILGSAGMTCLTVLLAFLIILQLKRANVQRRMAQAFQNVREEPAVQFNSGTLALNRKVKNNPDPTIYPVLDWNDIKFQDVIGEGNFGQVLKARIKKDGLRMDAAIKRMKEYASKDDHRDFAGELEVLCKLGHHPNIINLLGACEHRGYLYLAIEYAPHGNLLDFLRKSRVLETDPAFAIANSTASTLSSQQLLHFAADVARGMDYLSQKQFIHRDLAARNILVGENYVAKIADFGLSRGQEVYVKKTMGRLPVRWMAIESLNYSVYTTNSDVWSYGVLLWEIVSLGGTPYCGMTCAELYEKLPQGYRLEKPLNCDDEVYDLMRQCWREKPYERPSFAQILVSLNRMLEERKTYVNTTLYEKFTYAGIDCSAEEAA
High affinity nerve growth factor receptor (Homo sapiens), sequence (P04629 33-796 limits assumed): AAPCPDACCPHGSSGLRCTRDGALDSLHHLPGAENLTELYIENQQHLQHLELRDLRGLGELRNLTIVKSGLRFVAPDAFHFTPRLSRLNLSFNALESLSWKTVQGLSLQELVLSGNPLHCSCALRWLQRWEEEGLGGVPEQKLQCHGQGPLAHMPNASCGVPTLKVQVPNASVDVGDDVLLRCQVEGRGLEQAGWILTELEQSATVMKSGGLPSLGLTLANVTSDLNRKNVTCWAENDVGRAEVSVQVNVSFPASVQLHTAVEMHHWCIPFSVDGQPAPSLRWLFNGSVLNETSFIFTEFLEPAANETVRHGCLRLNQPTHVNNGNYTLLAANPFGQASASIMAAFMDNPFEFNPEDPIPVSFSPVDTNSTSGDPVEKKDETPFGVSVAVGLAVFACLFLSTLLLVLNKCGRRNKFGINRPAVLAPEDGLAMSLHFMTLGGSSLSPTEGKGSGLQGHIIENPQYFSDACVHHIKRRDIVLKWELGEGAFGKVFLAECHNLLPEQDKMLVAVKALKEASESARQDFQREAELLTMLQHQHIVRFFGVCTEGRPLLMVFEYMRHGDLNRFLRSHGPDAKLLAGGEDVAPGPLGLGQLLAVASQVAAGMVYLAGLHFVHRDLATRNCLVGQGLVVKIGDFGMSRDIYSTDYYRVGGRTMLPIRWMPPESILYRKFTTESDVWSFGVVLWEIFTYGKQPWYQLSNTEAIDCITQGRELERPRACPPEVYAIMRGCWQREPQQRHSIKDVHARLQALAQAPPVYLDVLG
Serine/threonine-protein kinase tousled-like 2 (Homo sapiens), sequence (Q86UE8 whole entry, looked up): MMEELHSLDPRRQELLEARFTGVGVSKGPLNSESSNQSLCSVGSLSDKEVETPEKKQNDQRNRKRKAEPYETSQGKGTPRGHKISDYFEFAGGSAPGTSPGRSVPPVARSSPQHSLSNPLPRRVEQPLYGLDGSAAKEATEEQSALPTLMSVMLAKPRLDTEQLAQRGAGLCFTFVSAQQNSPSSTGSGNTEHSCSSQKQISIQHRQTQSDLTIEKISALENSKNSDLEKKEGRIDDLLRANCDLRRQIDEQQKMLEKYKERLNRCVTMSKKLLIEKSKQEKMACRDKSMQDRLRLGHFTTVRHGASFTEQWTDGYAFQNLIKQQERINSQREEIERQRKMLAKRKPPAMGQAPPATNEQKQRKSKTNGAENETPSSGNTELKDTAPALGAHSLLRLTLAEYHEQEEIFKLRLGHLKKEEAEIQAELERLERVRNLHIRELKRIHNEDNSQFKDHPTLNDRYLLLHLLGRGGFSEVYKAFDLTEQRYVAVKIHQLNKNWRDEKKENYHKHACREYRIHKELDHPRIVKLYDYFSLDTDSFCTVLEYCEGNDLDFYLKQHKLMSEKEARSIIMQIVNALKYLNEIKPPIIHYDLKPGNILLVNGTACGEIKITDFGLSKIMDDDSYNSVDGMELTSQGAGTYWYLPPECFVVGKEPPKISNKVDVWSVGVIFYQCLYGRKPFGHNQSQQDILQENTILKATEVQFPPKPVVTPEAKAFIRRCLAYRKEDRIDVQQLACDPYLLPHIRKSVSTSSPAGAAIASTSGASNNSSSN

What is called residual activity is the signal under treatment as a percentage of the control signal. For the molecule `O=C(Nc1cccc(Nc2cc(Nc3cccc(C(F)(F)F)c3)ncn2)c1)C1CC1`, the residual activity in [1] amounted to 96%; in test [2], 48%; in [3], 117%; in test [4], 103%; in test [5], 73%; in [6], 96%. In addition, the residual activity in test [7] was found to be 95%; in test [8], 63%; in test [9], 102%; in [10], 97%; in [11] it was 101%; in [12], 87%. For the same molecule, the residual activity in test [13] is 77%; in test [14], 96%; in test [15], 27%; in test [16], 60%; in [17] it was 70%; in [18] it was 68%. The residual activity was 9% in test [19] and 76% in test [20].

As for `COc1ccc(C(=O)Nc2sc3c(c2C(N)=O)CCCC3)cc1OC`, the residual activity in test [1] was found to be 92%; in [2], 84%; in [3], 77%; in [4] it was 96%; in test [5], 80%; in test [6] it was 103%. Further, the residual activity in test [7] worked out at 110%; in test [8] it was 72%; in [9], 95%; in test [10] it was 87%; in test [11], 94%; in test [12], 75%. Besides, the residual activity in test [13] was 85%; in [14], 89%; in test [15] it was 86%; in [16], 79%; in [17], 59%; in test [18] it was 58%. For the same molecule, the residual activity stood at 76% in test [19] and 70% in test [20].

For `CC#CC(=O)Nc1cc2c(Nc3ccc(F)c(Cl)c3)ncnc2cn1`, the residual activity was 100% in test [1]; 84% in test [2]; 70% in test [3]; 99% in [4]; 73% in test [5]; 95% in [6]. Moreover, the residual activity in test [7] was determined as 107%; in test [8], 84%; in [9] it was 102%; in [10], 87%; in test [11], 98%; in test [12] it was 81%. For the same molecule, the residual activity in [13] worked out at 82%; in [14], 62%; in test [15], 70%; in test [16] it was 52%; in test [17], 57%; in test [18], 91%. The values for the residual activity in [19] and in test [20] were 111% and 110%, respectively.

The record behind these values is ChEMBL document CHEMBL2218924, “A broad activity screen in support of a chemogenomic map for kinase signalling research and drug discovery” (Biochem J, 2013).
